Measurements: PubChem BioAssay AID1159580 (chemical genetic matrix, 2015)
Hit rate of the full screen: of about 5,500 compounds, about 2,000 (36%) were called active. Inconclusive results (about 18%) are left out. Rule as the data show it: active = normalized growth mostly below about 0.91 (no sharp cut-off); inconclusive = no clear call, values can overlap the other calls; inactive = mostly above about 0.92. The list shows a part of the results.

Assay: chemical genetic growth profiling, strain panel (AID 1159580);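 also: tested at 20 µM; growth read once vehicle control cultures reached saturation at 30 °C; 1 = growth at the plate median or of vehicle wells; lower values mean less growth of the strain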
Details: S. cerevisiae deletion strains, growth OD
[1] = locus YDL101C, strain DUN1, hits give low values
[2] = locus YGR078C, strain PAC10, hits give low values
[3] = locus YHR030C, strain SLT2, hits give low values
[4] = locus YJR075W, strain HOC1, hits give low values
[5] = locus YMR263W, strain SAP30, hits give low values
[6] = locus YMR307W, strain GAS1, hits give low values
[7] = locus YNL153C, strain GIM3, hits give low values
[8] = locus YNL322C, strain KRE1, hits give low values
[9] = locus YPL241C, strain CIN2, hits give low values
[10] = locus YAL040C, strain CLN3, hits give low values
[11] = locus YCL061C, strain MRC1 (second series), hits give low values
[12] = locus YDR363W, strain ESC2, hits give low values
[13] = locus YER002W, strain NOP16, hits give low values
[14] = locus YNL175C, strain NOP13, hits give low values
[15] = locus YNL197C, strain WHI3, hits give low values
[16] = locus YNL224C, strain SQS1, hits give low values
[17] = locus YOR083W, strain WHI5 (second series), hits give low values
[18] = locus YAR019C, strain CDC15, hits give low values
[19] = locus YBL105C, strain PKC1, hits give low values
[20] = locus YBR135W, strain CKS1, hits give low values
[21] = locus YBR136W, strain MEC1, hits give low values
[22] = locus YBR160W, strain CDC28, hits give low values
[23] = locus YDL017W, strain CDC7, hits give low values
[24] = locus YDL028C, strain MPS1, hits give low values
[25] = locus YDL108W, strain KIN28, hits give low values
[26] = locus YDL132W, strain cdc53, hits give low values
[27] = locus YDL214C, strain PRR2, hits give low values
[28] = locus YDR052C, strain DBF4, hits give low values
[29] = locus YDR054C, strain cdc34, hits give low values
[30] = locus YDR226W, strain ADK1, hits give low values
[31] = locus YDR477W, strain SNF1, hits give low values
[32] = locus YER123W, strain YCK3, hits give low values
[33] = locus YER133W, strain GLC7, hits give low values
[34] = locus YFL009W, strain cdc4, hits give low values
[35] = locus YFL029C, strain CAK1, hits give low values
[36] = locus YFR003C, strain YPI1, hits give low values
[37] = locus YFR019W, strain FAB1, hits give low values
[38] = locus YFR028C, strain CDC14, hits give low values
[39] = locus YGR040W, strain KSS1, hits give low values
[40] = locus YGR052W, strain FMP48, hits give low values
[41] = locus YGR092W, strain DBF2, hits give low values
[42] = locus YHR079C, strain IRE1, hits give low values
[43] = locus YHR082C, strain KSP1, hits give low values
[44] = locus YHR205W, strain SCH9, hits give low values
[45] = locus YIL147C, strain SLN1, hits give low values
[46] = locus YJL095W, strain BCK1, hits give low values
[47] = locus YJL128C, strain PBS2, hits give low values
[48] = locus YJL157C, strain FAR1, hits give low values
[49] = locus YJR016C, strain ILV3, hits give low values
[50] = locus YJR066W, strain TOR1 (second series), hits give low values
[51] = locus YJR066W, strain TOR1, hits give low values
[52] = locus YKL048C, strain ELM1, hits give low values
[53] = locus YKL067W, strain YNK1, hits give low values
[54] = locus YKL101W, strain HSL1, hits give low values
[55] = locus YKL193C, strain SDS22, hits give low values
[56] = locus YKL203C, strain TOR2, hits give low values
[57] = locus YLR113W, strain HOG1, hits give low values
[58] = locus YLR133W, strain CKI1, hits give low values
[59] = locus YLR403W, strain SFP1, hits give low values
[60] = locus YML070W, strain DAK1, hits give low values
[61] = locus YMR001C, strain CDC5, hits give low values
[62] = locus YMR205C, strain PFK2 (second series), hits give low values
[63] = locus YMR277W, strain FCP1, hits give low values
[64] = locus YNL006W, strain LST8, hits give low values
[65] = locus YNL020C, strain ARK1, hits give low values
[66] = locus YNL161W, strain CBK1, hits give low values
[67] = locus YNL183C, strain NPR1, hits give low values
[68] = locus YNL207W, strain RIO2, hits give low values
[69] = locus YNL222W, strain SSU72, hits give low values
[70] = locus YNL307C, strain MCK1 (second series), hits give low values
[71] = locus YOL078W, strain AVO1, hits give low values
[72] = locus YOL136C, strain PFK27, hits give low values
[73] = locus YOR061W, strain CKA2, hits give low values
[74] = locus YOR119C, strain RIO1, hits give low values
[75] = locus YOR231W, strain MKK1, hits give low values
[76] = locus YOR329C, strain SCD5, hits give low values
[77] = locus YPL031C, strain PHO85, hits give low values
[78] = locus YPL153C, strain RAD53, hits give low values
[79] = locus YPL204W, strain HRR25, hits give low values
[80] = locus YPL209C, strain IPL1, hits give low values
[81] = locus YPL256C, strain CLN2, hits give low values
[82] = locus YPR025C, strain CCL1, hits give low values
[83] = locus YPR106W, strain ISR1, hits give low values
[84] = locus YPR111W, strain DBF20, hits give low values
[85] = strain NNK1, hits give low values
[86] = strain TSCII, hits give low values

Measured: normalized growth

ON=C(c1cccs1)c1cccs1
active: [3] 0.383 | locus YLR039C, strain RIC1, hits give low values 0.62 | locus YLR085C, strain ARP6, hits give low values 0.673 | locus YLR262C, strain YPT6, hits give low values 0.657 | [6] 0.657 | [8] 0.924 | locus YPR135W, strain CTF4, hits give low values 0.637
inactive: locus YAL013W, strain DEP1, hits give low values 0.947 | locus YBR229C, strain ROT2, hits give low values 0.94 | [1] 0.94 | locus YDL134C, strain PPH21, hits give low values 0.989 | locus YDR150W, strain NUM1, hits give low values 0.921 | locus YEL061C, strain CIN8, hits give low values 0.947 | [2] 0.928 | locus YHR087W, strain rtc3, hits give low values 0.965 | locus YJR043C, strain POL32, hits give low values 0.944 | [4] 0.927 | locus YLR058C, strain SHM2 (second series), hits give low values 0.959 | locus YML094W, strain GIM5, hits give low values 0.903 | locus YMR219W, strain ESC1, hits give low values 0.963 | [5] 0.957 | locus YNL128W, strain TEP1, hits give low values 1 | [7] 0.958 | locus YNL298W, strain CLA4 (second series), hits give low values 0.893 | locus YNR030W, strain Alg12, hits give low values 0.895 | locus YOL006C, strain TOP1, hits give low values 0.896 | locus YPL055C, strain LGE1, hits give low values 0.941 | [9] 0.876

O=C(Nc1ccccc1)c1cc([N+](=O)[O-])ccc1Cl
inactive: [10] 1.07 | [11] 0.989 | [12] 0.967 | [13] 0.972 | [2] 0.974 | locus YGR229C, strain SMI1, hits give low values 0.996 | [14] 0.996 | [15] 0.969 | [16] 0.976 | [8] 0.999 | [17] 0.958 | [9] 1

O=C1NC(=O)C(c2ccccc2[N+](=O)[O-])=C1Nc1ccc(O)c(Cl)c1
inactive: [10] 0.951 | [11] 0.974 | [12] 0.964 | [13] 0.98 | [4] 1 | [5] 0.99 | [6] 1.04 | [7] 0.971 | [14] 0.953 | [15] 0.981 | [16] 0.996 | [17] 0.943 | [9] 0.982

O=C(Nc1ccccc1)Nc1ccc(Cl)cc1[N+](=O)[O-]
active: [3] 0.721 | [81] 0.809
inactive: [18] 0.977 | [19] 0.973 | [20] 0.976 | [21] 0.977 | [22] 0.964 | [23] 0.975 | [24] 0.974 | [1] 0.987 | [25] 0.988 | [26] 0.962 | [27] 0.917 | [28] 0.968 | [29] 0.97 | [30] 0.968 | [31] 0.947 | [32] 0.92 | [33] 0.959 | [34] 0.961 | [35] 0.977 | [36] 0.989 | [37] 0.933 | [38] 0.974 | [39] 0.938 | [40] 1.01 | [41] 0.932 | [42] 0.872 | [43] 0.926 | [44] 0.874 | [45] 0.972 | [46] 0.847 | [47] 0.958 | [48] 0.946 | [49] 0.972 | [50] 0.928 | [51] 0.903 | [52] 0.925 | [53] 0.93 | [54] 0.921 | [55] 0.968 | [56] 0.976 | [57] 0.888 | [58] 0.92 | [59] 0.944 | [60] 0.909 | [61] 0.977 | [62] 0.941 | [63] 0.974 | [64] 0.976 | [65] 0.909 | [66] 0.976 | [67] 0.906 | [68] 0.96 | [69] 0.985 | [70] 0.916 | [71] 0.97 | [72] 0.892 | [73] 0.956 | [74] 1.01 | [75] 0.835 | [76] 0.978 | [77] 0.948 | [78] 0.942 | [79] 0.925 | [80] 0.975 | [82] 0.979 | [83] 0.975 | [84] 0.963 | [85] 0.952 | [86] 0.965

O=[N+]([O-])c1cc(Cl)cc([N+](=O)[O-])c1Nc1ccccc1
active: [3] 0.824
inactive: [18] 0.924 | [19] 0.927 | [20] 0.916 | [21] 0.923 | [22] 0.918 | [23] 0.937 | [24] 0.925 | [1] 0.919 | [25] 0.935 | [26] 0.91 | [27] 0.986 | [28] 0.94 | [29] 0.893 | [30] 0.934 | [31] 0.949 | [32] 0.975 | [33] 0.977 | [34] 0.917 | [35] 0.929 | [36] 0.938 | [37] 0.963 | [38] 0.942 | [39] 0.963 | [40] 1.1 | [41] 0.89 | [42] 0.976 | [43] 0.997 | [44] 0.965 | [45] 0.933 | [46] 0.921 | [47] 0.916 | [48] 0.957 | [49] 0.936 | [50] 0.946 | [51] 0.969 | [52] 0.93 | [53] 0.982 | [54] 0.96 | [55] 0.932 | [56] 0.989 | [57] 0.923 | [58] 0.954 | [59] 0.992 | [60] 0.987 | [61] 0.929 | [62] 0.998 | [63] 0.936 | [64] 0.926 | [65] 0.928 | [66] 0.92 | [67] 0.992 | [68] 0.935 | [69] 0.936 | [70] 0.943 | [71] 0.922 | [72] 0.981 | [73] 0.968 | [74] 1.03 | [75] 0.962 | [76] 0.926 | [77] 0.948 | [78] 0.965 | [79] 0.946 | [80] 0.933 | [81] 0.972 | [82] 0.922 | [83] 0.949 | [84] 0.934 | [85] 0.954 | [86] 0.915
